Measurements: PubChem BioAssay (Tox21)
Results filed as inconclusive are left out. Activity calls are given as the source filed them. Unless noted, the call rests on the fitted dose curve.

Columns and labels:
[1] = qHTS assay to identify small molecule agonists of the vitamin D receptor (VDR) signaling pathway - cell viability counter screen (AID 743224; active means well fitted curve in the direction sought with a large enough effect in the repeat runs; an effect the other way counts as inactive or inconclusive; further: nearly all actives have a fitted effect of over 50% in size; further: potency means the concentration at half of the fitted maximal effect; on activity change, negative = cytotoxicity: series mostly up to about 63 µM; on the % scale 0 is the no-effect control and ±100 the full control effect)
Outline: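 Viability is measured in the same wells as the VDR-bla reporter assay: after 16 h compound treatment and 2 h substrate loading, CellTiter-Glo is added and luminescence read 30 min later.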

[2] = qHTS assay to identify small molecule antagonists of the vitamin D receptor (VDR) signaling pathway - cell viability counter screen (AID 743225; active means well fitted curve in the direction sought with a large enough effect in the repeat runs; an effect the other way counts as inactive or inconclusive; further: on the % scale 0 is the no-effect control and ±100 the full control effect; nearly all actives have a fitted effect of over 50% in size)
Outline: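 Cytotoxicity counter screen read by CellTiter-Glo luminescence (30 min, room temperature) in the same wells as the VDR-bla antagonist readout. HEK 293T VDR-UAS-bla cells had 16 h at 37C with compound and 3 nM (final) 1-alpha,25-dihydroxyvitamin D3, then 2 h with FRET substrate.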

[3] = qHTS assay to identify small molecule agonists of the NFkB signaling pathway (AID 1159509; active means well fitted curve in the direction sought with a large enough effect in the signal ratio in the repeat runs, not every such curve was filed as active; the % refers to the signal ratio; further: series mostly up to about 61 µM; on the % scale 0 is the no-effect control and ±100 the full control effect)
Outline: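 NFkB-bla ME-180 cells with a beta-lactamase reporter under an NF-kB response element were plated overnight, treated with compounds in DMSO for 5 hr at 37 C, then loaded with FRET substrate for 1.5 hr at room temperature.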

[4] = qHTS assay to identify small molecule agonists of the NFkB signaling pathway - cell viability counter screen (AID 1159515); further: series mostly up to about 61 µM; on the % scale 0 is the no-effect control and ±100 the full control effect; nearly all actives have a fitted effect of over 55% in size
Outline: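 Multiplexed viability readout: after the 5 hr compound exposure and 1.5 hr FRET substrate step, CellTiter-Glo reagent went into the same NFkB-bla ME-180 wells; ATP luminescence was measured after 30 min at room temperature.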

[5] = qHTS assay to identify small molecule agonists of the endoplasmic reticulum stress response signaling pathway (AID 1159516; active means well fitted activation curve with a large enough effect in the signal ratio in the repeat runs, not every such curve was filed as active; the % refers to the signal ratio; further: on the % scale 0 is the no-effect control and ±100 the full control effect)
Outline: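 Tox21 10K library screened in quantitative HTS format on ESRE-bla HeLa cells, a beta-lactamase reporter under ER stress response element control; 5 hr treatment, FRET read.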

[6] = qHTS assay to identify small molecule agonists of the endoplasmic reticulum stress response signaling pathway - cell viability counter screen (AID 1159517); further: series mostly up to about 61 µM; on the % scale 0 is the no-effect control and ±100 the full control effect; nearly all actives have a fitted effect of over 50% in size
Outline: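 Luminescence readout: CellTiter-Glo, 30 min RT, same wells as the ESRE-bla reporter read. HeLa ESRE-bla, 1,500 cells/well, o/n 37 C; cpd 5 hr 37 C/5% CO2.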

[7] = qHTS assay to identify small molecule antagonists of the retinoid-related orphan receptor gamma (ROR-gamma) signaling pathway - cell viability counter screen (AID 1159520; active means well fitted curve in the direction sought with a large enough effect in the repeat runs; an effect the other way counts as inactive or inconclusive; further: on the % scale 0 is the no-effect control and ±100 the full control effect; nearly all actives have a fitted effect of over 50% in size)
Outline: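 Tet-on ROR gamma CHO cells (1,000/well) were plated 4 hr, given compounds in DMSO for 2 hr at 37 C, then induced with 1 uM final doxycycline for 16 hr. Viability was read as ATP by CellTiter-Glo luminescence after 30 min.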

[8] = molecular target: Nuclear receptor ROR-gamma (Homo sapiens) (UniProt P51449); assay: qHTS assay to identify small molecule antagonists of the retinoid-related orphan receptor gamma (ROR-gamma) signaling pathway (AID 1159521; active means well fitted curve in the direction sought with a large enough effect in the repeat runs; an effect the other way counts as inactive or inconclusive)
Outline: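 Antagonist read-out: drop in luminescence (ONE-Glo) from an RORE-LUC reporter in CHO cells with doxycycline-inducible ROR-gamma; 2 hr compound pretreatment, 1 uM doxycycline, 16 hr incubation at 37 C.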

[9] = qHTS assay to identify small molecule agonists of the AP-1 signaling pathway (AID 1159526); further: on the % scale 0 is the no-effect control and ±100 the full control effect
[10] = qHTS assay to identify small molecule agonists of the AP-1 signaling pathway - cell viability counter screen (AID 1159525); further: nearly all actives have a fitted effect of over 55% in size
Outline: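 ME-180 AP-1-bla, 2500 cells/well, Opti-MEM + 0.5% dialyzed FBS; overnight 37 °C; cpd 15-pt titration, 5 h 37 °C; CellTiter-Glo 30 min RT; luminescence read; normalised to TOAB and DMSO controls.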

CC(C)CCCCOC(=O)c1ccccc1C(=O)OCCCCC(C)C
inactive: Potency [1] | outcome [2] | outcome [3] | outcome [4] | outcome [5] | Potency [6] | outcome [7] | outcome [8] | outcome [9]

O=C1c2ccccc2C(=O)c2cc(S(=O)(=O)O)ccc21
inactive: Potency [1] | outcome [2] | outcome [3] | outcome [4] | outcome [5] | Potency [6] | outcome [7] | outcome [8] | outcome [9]

O=C1O[C@@H]2[C@@H](O)[C@H](O)O[C@@H]2[C@H]1O
inactive: Potency [1] | outcome [2] | outcome [3] | outcome [4] | outcome [5] | Potency [6] | outcome [7] | outcome [10] | outcome [9]

CC(C)N(c1ccccc1)C(C)C
inactive: Potency [1] | outcome [2] | outcome [3] | outcome [4] | outcome [5] | Potency [6] | outcome [7] | outcome [10] | outcome [9]

CCCOC(=O)C(C)O (stereo not given)
inactive: outcome [2] | outcome [3] | outcome [4] | outcome [5] | Potency [6] | outcome [7] | outcome [10] | outcome [9]
active: Potency [1] 56.1 µM

C=C(C)C(=O)OCc1ccccc1
inactive: outcome [2] | outcome [3] | outcome [4] | outcome [5] | Potency [6] | outcome [7] | outcome [8] | outcome [9]

N#Cc1ccc(C(=O)O)cc1
inactive: Potency [1] | outcome [2] | outcome [3] | outcome [4] | outcome [5] | Potency [6] | outcome [7] | outcome [8] | outcome [9]

Cc1cc(NC(=O)C2=C(O)c3ccccc3S(=O)(=O)N2C)no1
inactive: Potency [1] | outcome [2] | outcome [3] | outcome [4] | outcome [5] | Potency [6] | outcome [8] | outcome [10] | outcome [9]

OCCN(CCO)c1cccc(Cl)c1
inactive: Potency [1] | outcome [2] | outcome [3] | outcome [4] | outcome [5] | Potency [6] | outcome [7] | outcome [8] | outcome [9]

CCCCN
inactive: Potency [1] | outcome [2] | outcome [3] | outcome [4] | outcome [5] | Potency [6] | outcome [7] | outcome [10] | outcome [9]

CN1CCN(CC(=O)N2c3ccccc3C(=O)Nc3cccnc32)CC1
inactive: activity change, negative = cytotoxicity [1] 0.894% [at 5.95 µM] | viability change, negative = cytotoxic [2] -0.964% [at 6.95 µM] | activation [3] -0.0785% [at 6.95 µM] | activity, negative = cytotoxic [4] 1.12% [at 6.95 µM] | activation [5] -0.546% [at 6.95 µM] | activity change, negative = cytotoxicity [6] -3.52% [at 6.95 µM] | activity, negative = cytotoxicity [7] 3.19% [at 8.39 µM] | viability change, negative = cytotoxic [10] 2.29% [at 6.97 µM] | activation [9] -1.4% [at 6.97 µM]

CC(=O)OC(C)OC(=O)C(C)c1ccc(-c2ccccc2)c(F)c1 (stereo not given)
inactive: Potency [1] | outcome [2] | outcome [3] | outcome [4] | outcome [5] | Potency [6] | outcome [7] | outcome [10] | outcome [9]

C=C(C)C(=O)OCCNC(C)(C)C
inactive: Potency [1] | outcome [2] | outcome [3] | outcome [4] | outcome [5] | Potency [6] | outcome [7] | outcome [10] | outcome [9]

CCOCCOCCOCC
inactive: Potency [1] | outcome [2] | outcome [3] | outcome [4] | outcome [5] | Potency [6] | outcome [8] | outcome [10] | outcome [9]

CCCCNC1CC(C)(C)NC(C)(C)C1
inactive: Potency [1] | outcome [2] | outcome [3] | outcome [4] | outcome [5] | Potency [6] | outcome [7] | outcome [8] | outcome [9]

O=C(O)Cc1ccc(Cl)cc1Cl
inactive: Potency [1] | outcome [2] | outcome [3] | outcome [4] | outcome [5] | Potency [6] | outcome [7] | outcome [10] | outcome [9]

CC(=O)N[C@@H](CCC(=O)O)C(=O)O
inactive: Potency [1] | outcome [2] | outcome [3] | outcome [4] | outcome [5] | Potency [6] | outcome [7] | outcome [10] | outcome [9]

Cc1cccc(OCC(O)CNC(C)(C)C)c1C (stereo not given)
inactive: Potency [1] | outcome [2] | outcome [3] | outcome [4] | outcome [5] | Potency [6] | outcome [7] | outcome [10] | outcome [9]

CCCCNc1ccc(C(=O)OCCN(C)C)cc1
inactive: Potency [1] | outcome [2] | outcome [3] | outcome [4] | outcome [5] | Potency [6] | outcome [8] | outcome [10] | outcome [9]

CCCCCCN
inactive: Potency [1] | outcome [2] | outcome [3] | outcome [4] | outcome [5] | Potency [6] | outcome [8] | outcome [10] | outcome [9]

NNc1nnc(NN)c2ccccc12
inactive: Potency [1] | outcome [3] | outcome [4] | outcome [5] | Potency [6] | outcome [8] | outcome [10] | outcome [9]

C[C@@H]1O[C@@H](O[C@@H]2[C@@H](O)[C@H](OCCc3ccc(O)c(O)c3)O[C@H](CO[C@@H]3O[C@H](CO)[C@@H](O)[C@H](O)[C@H]3O)[C@H]2OC(=O)/C=C/c2ccc(O)c(O)c2)[C@H](O)[C@H](O)[C@H]1O
inactive: Potency [1] | outcome [2] | outcome [3] | outcome [4] | outcome [5] | Potency [6] | outcome [7] | outcome [8] | outcome [9]

Cc1cc2cc3c(C)cc(=O)oc3c(C)c2o1
inactive: Potency [1] | outcome [2] | outcome [3] | outcome [4] | outcome [5] | Potency [6] | outcome [7] | outcome [9]

NS(=O)(=O)c1cc2c(cc1Cl)CN(C1CCCCC1)C2=O
inactive: Potency [1] | outcome [2] | outcome [3] | outcome [4] | outcome [5] | Potency [6] | outcome [7] | outcome [9]

O=C(OCC(O)CO)c1ccccc1Nc1ccnc2c(C(F)(F)F)cccc12 (stereo not given)
inactive: Potency [1] | outcome [2] | outcome [3] | outcome [4] | outcome [5] | Potency [6] | outcome [7] | outcome [10] | outcome [9]

C[Si](C)=O
inactive: activity change, negative = cytotoxicity [1] 2.87% [at 5.95 µM] | viability change, negative = cytotoxic [2] 6.84% [at 6.95 µM] | activation [3] 0.149% [at 6.95 µM] | activity, negative = cytotoxic [4] 10.4% [at 6.95 µM] | activation [5] -1.7% [at 6.95 µM] | activity change, negative = cytotoxicity [6] -12.1% [at 6.95 µM] | activity, negative = cytotoxicity [7] 0.127% [at 8.39 µM] | viability change, negative = cytotoxic [10] -14.5% [at 6.97 µM] | activation [9] -3.55% [at 6.97 µM]
